Experimental data published in the supplement of paper PMC11001985.
A number with no mark means an inactive call.

Compound: C#CCNC(=O)CCSSCCC(=O)NCCc1ccc(C=O)c(C=O)c1
Assay: lysine labeling ratio R10:1 (500 µM / 50 µM probe), SILAC-ABPP in living cells; higher = lower intrinsic lysine reactivity toward the probe, active = 2 or less
Conditions: HeLa; probe concentrations 500 vs 50 µM
How it was run: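 Measurements came from LC-MS/MS on a TIMS-TOF Pro of mixed SILAC light and heavy HeLa lysates after click to biotin-azide, trypsin digestion, neutravidin capture, DTT release and alkylation. Before lysis, the living cells sat in PBS at room temperature with 50 µM or 500 µM of an alkyne-tagged, disulfide-linked lysine probe, and labels were swapped forward and reverse. R per lysine is the median across both swap directions of the filtered median high-probe/low-probe MS1 peptide ratio. The cap is 20.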

Chain of UniProt Q9UHI8 (Q9UHI8 whole entry): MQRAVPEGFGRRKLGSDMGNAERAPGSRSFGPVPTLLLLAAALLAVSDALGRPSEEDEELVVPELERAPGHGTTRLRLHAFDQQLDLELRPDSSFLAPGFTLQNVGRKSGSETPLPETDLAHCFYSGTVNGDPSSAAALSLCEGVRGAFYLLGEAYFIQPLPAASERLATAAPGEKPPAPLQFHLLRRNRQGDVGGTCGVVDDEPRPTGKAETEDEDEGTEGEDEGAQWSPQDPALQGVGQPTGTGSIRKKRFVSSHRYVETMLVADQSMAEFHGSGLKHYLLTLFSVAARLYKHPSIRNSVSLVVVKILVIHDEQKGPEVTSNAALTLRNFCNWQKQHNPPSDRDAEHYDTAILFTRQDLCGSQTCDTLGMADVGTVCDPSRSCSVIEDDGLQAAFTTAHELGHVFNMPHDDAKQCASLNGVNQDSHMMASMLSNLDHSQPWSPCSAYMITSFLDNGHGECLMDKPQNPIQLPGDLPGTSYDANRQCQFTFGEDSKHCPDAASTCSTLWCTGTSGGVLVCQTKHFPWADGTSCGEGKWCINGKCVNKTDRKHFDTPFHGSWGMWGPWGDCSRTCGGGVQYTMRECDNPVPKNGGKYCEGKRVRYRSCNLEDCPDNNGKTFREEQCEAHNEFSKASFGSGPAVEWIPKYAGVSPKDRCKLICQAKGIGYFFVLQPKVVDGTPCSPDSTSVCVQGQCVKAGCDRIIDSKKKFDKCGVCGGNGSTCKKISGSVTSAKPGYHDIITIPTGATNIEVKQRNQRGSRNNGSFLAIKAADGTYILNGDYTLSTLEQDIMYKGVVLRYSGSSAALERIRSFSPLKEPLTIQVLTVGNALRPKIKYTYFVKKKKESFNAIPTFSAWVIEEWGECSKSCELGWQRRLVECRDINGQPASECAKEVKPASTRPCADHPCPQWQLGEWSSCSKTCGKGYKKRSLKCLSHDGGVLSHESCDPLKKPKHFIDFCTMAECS
Chain of UniProt Q99500 (Q99500 whole entry): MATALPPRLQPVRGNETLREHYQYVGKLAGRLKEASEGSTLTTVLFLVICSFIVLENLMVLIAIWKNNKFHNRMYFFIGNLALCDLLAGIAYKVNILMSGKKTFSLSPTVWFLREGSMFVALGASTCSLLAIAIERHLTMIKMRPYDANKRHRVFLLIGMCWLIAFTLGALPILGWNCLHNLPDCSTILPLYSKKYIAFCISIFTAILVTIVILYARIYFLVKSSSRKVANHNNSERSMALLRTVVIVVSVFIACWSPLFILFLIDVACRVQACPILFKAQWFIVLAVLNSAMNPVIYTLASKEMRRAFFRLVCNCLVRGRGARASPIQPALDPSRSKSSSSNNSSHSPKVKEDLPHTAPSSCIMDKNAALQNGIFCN
Chain of UniProt P35052 (P35052 whole entry): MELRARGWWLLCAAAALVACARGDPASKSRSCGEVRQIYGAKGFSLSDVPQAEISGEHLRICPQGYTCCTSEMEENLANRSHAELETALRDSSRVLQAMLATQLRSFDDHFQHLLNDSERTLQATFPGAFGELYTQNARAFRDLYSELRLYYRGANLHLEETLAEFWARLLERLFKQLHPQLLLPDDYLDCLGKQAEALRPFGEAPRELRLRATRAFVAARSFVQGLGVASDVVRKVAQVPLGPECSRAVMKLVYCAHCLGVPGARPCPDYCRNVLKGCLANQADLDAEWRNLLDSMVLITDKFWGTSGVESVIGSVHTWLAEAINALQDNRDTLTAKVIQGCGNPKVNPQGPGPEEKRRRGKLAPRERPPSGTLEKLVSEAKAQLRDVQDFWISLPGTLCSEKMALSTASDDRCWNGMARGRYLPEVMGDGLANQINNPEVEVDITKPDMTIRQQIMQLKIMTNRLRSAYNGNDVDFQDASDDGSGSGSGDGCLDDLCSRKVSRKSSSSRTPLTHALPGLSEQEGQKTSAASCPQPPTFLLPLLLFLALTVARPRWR
Chain of UniProt P55268 (P55268 whole entry): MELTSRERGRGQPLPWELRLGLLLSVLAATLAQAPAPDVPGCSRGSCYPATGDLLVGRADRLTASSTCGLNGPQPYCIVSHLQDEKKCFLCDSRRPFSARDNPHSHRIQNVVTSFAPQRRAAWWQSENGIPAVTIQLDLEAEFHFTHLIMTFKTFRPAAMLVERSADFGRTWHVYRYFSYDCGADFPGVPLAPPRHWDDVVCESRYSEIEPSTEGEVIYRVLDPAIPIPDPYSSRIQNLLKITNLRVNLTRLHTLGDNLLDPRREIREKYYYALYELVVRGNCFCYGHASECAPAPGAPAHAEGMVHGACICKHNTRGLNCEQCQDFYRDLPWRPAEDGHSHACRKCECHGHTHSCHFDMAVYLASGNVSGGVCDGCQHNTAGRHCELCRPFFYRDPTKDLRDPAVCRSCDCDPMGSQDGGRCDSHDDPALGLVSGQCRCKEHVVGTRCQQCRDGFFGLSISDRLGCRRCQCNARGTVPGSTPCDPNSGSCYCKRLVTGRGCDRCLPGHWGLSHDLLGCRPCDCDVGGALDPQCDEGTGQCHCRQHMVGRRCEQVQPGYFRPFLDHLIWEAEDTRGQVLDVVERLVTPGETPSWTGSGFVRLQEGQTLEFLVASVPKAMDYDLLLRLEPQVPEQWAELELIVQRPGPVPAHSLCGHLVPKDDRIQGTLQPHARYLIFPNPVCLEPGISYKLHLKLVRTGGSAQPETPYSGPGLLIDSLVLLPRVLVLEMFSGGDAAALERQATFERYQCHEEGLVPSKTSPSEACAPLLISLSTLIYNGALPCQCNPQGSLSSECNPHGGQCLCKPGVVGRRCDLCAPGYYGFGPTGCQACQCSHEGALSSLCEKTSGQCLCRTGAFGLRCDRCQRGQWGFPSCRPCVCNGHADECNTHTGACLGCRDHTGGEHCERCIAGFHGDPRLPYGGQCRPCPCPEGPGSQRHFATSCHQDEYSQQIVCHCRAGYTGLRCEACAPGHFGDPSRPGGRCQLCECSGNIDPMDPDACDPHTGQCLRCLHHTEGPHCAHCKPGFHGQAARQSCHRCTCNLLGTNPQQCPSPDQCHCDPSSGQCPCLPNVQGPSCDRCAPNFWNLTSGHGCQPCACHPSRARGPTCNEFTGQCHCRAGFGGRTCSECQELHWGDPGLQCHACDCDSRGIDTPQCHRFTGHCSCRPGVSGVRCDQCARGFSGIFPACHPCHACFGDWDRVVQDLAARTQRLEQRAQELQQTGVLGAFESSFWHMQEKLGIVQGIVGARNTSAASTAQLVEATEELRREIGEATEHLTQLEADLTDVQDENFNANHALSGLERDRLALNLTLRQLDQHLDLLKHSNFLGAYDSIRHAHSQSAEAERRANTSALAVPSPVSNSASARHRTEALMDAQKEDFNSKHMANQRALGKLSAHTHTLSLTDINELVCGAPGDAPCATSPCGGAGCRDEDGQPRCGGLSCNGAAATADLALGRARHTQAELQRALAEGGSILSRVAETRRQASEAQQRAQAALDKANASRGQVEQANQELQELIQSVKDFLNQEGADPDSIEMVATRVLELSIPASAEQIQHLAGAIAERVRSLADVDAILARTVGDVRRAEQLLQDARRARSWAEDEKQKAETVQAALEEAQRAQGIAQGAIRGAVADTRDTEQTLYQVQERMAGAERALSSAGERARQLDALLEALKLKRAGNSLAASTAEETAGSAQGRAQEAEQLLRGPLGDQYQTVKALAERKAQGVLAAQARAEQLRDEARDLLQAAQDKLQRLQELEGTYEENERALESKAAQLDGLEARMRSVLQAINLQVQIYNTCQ
Chain of UniProt P26038 (P26038 whole entry): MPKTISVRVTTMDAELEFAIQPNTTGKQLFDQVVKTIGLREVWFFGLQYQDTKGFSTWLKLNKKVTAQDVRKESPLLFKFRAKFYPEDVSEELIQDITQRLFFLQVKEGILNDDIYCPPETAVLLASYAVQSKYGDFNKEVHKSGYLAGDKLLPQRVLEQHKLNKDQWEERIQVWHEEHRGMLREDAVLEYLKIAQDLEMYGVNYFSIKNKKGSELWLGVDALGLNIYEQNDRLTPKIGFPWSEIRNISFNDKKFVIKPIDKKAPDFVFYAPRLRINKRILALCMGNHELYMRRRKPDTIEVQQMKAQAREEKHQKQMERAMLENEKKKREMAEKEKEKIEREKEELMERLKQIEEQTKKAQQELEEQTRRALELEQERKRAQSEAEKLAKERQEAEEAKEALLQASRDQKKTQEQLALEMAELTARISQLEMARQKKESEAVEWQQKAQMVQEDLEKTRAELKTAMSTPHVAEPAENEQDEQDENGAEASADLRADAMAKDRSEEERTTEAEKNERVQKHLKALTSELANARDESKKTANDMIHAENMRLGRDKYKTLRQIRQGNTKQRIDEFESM
Chain of UniProt Q16880 (Q16880 whole entry): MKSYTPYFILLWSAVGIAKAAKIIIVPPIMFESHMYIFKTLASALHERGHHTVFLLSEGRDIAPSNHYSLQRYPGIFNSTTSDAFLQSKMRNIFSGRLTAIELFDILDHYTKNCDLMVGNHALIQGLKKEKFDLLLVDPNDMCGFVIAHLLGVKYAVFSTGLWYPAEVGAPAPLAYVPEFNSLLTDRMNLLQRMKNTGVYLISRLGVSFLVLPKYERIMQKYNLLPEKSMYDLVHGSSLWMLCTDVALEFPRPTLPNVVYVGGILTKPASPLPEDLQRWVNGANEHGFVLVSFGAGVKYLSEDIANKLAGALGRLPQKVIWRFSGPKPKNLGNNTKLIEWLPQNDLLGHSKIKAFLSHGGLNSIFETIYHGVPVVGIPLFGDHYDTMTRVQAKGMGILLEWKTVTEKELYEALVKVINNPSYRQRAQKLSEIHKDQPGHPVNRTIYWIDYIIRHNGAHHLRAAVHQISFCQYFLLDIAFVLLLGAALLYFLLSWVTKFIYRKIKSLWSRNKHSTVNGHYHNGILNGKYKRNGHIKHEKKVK
Chain of UniProt P23284 (P23284 whole entry): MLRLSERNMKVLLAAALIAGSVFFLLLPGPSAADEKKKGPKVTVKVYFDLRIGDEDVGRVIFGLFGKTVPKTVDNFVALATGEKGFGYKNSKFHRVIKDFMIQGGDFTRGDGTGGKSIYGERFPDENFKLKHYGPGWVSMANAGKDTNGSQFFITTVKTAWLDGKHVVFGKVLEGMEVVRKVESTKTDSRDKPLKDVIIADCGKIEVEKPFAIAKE

Row | Target | lysine labeling ratio R10:1
1 | UniProt Q9UHI8 (lysine site: K655) | 2.17
2 | MSN (lysine site: K458) (UniProt P26038) | 1.55 (active)
3 | ENO1 (lysine site: K406) (UniProt P06733) | 10
4 | PPIB (lysine site: K186) (UniProt P23284) | 3.18
5 | GSN (lysine site: K245) (UniProt P06396) | 4.08
6 | LAMB2 (lysine site: K1720) (UniProt P55268) | 5.02
7 | SEMA3C (lysine site: K724) (UniProt Q99985) | 4.97
8 | RPL3 (lysine site: K356) (UniProt P39023) | 2.08
9 | UniProt Q99500 (lysine site: K27) | 1.9 (active)
10 | CS (lysine site: K43) (UniProt O75390) | 4.66
11 | F11R (lysine site: K97) (UniProt Q9Y624) | 18.5
12 | RPL34 (lysine site: K19) (UniProt P49207) | 2.71
13 | LMO7 (lysine site: K1456) (UniProt Q8WWI1) | 1.37 (active)
14 | UGT8 (lysine site: K195) (UniProt Q16880) | 1.49 (active)
15 | UniProt P60842 (lysine site: K238) | 1.54 (active)
16 | ROBO1 (lysine site: K316) (UniProt Q9Y6N7) | 6.23
17 | GPC1 (lysine site: K461) (UniProt P35052) | 1.89 (active)
